Assay in all cases: NCI-60 one-dose screen, 48 h (100 = growth as untreated, 0 = no growth, -100 = all killed)
Test [1] deals with DU-145 prostate. Conditions: 10 µM unless noted.
Test [2] concerns K-562 leukemia. The conditions noted are these: 10 µM unless noted.
The test system of test [3] is MALME-3M melanoma. The conditions noted are these: 10 µM unless noted.
For test [4], the system named is MDA-MB-231 breast. Conditions: 10 µM unless noted.
Test [5] has as its system RXF 393 renal. The conditions noted are these: 10 µM unless noted.
Test [6] concerns SF-268 CNS. The conditions noted are these: 10 µM unless noted.
For test [7], the system named is SF-295 CNS. The conditions noted are these: 10 µM unless noted.
For test [8], the system named is SF-539 CNS. Conditions: 10 µM unless noted.
The subject of test [9] is UACC-257 melanoma. Conditions: 10 µM unless noted.
For test [10], the system named is M14 melanoma. The conditions noted are these: 10 µM unless noted.
Test [11] deals with HCT-15 colon. The conditions noted are these: 10 µM unless noted.
Test [12] concerns HT29 colon. Conditions: 10 µM unless noted.
Test [13] has as its system SNB-75 CNS. Conditions: 10 µM unless noted.
Test [14] deals with U251 CNS. Conditions: 10 µM unless noted.
Test [15] deals with PC-3 prostate. Conditions: 10 µM unless noted.
For test [16], the system named is SK-MEL-5 melanoma. Conditions: 10 µM unless noted.
For test [17], the system named is UACC-62 melanoma. Conditions: 10 µM unless noted.
Test [18] has as its system LOX IMVI melanoma. The conditions noted are these: 10 µM.
Test [19] concerns SK-MEL-28 melanoma. The conditions noted are these: 10 µM unless noted.

The panel holds about 83,000 compounds, 20% with a hit somewhere; the sample as a whole holds those more often.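 Treatment: one concentration, 48 hours, 96-well format. Scoring: percent growth, with anything below 10 considered active.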 Unmarked numbers belong to inactive results. Calls of active or inactive are those of the source.

With `O=c1[nH]c2ccccc2cc1CSc1cccc(Nc2nccc(-c3ccc4ccccc4c3)n2)c1`, the growth in [1] is 89.6%; in [2] it was 64.3%; in test [3], 92%; in test [4], 95.6%; in test [5] it was 81.3%; in test [6], 98.1%. Further, the growth in test [7] is 88%; in test [8], 98.3%; in [9], 99.3%; in [10] it was 86.7%; in [11], 65.1%; in test [12], 81.8%. The growth in test [13] is 84.6%; in test [14], 81.9%; in test [15], 71%; in test [16], 63.8%; in test [17], 95.2%; in test [18], 87.4%. Besides, in test [19], the growth is 106%.

With `CN(C)c1ccnc(CNCCSC2(c3ccc(C(F)(F)F)cc3)c3ccccc3C=Cc3ccccc32)c1`, the growth in [1] is 3.69% (active); in [2] it was -11.1% (active); in [3], -89.7% (active); in test [4], -48% (active); in test [5], -26.7% (active); in [6] it was 7.1% (active). In addition, the growth in [7] was -90.6% (active); in test [8], -96.8% (active); in test [9] it was -20.6% (active); in [10], -74.7% (active); in test [11], -90.6% (active); in [12], -61.7% (active). Moreover, the growth in [13] was -6.52% (active); in [14], -77% (active); in [15], -3.49% (active); in test [16], -97.1% (active); in test [17], 2.63% (active); in test [18] it was -92% (active). In addition, the growth in test [19] is -67.4% (active).

As to `CCN(CC)c1ccnc(CNCCSC(c2ccccc2)(c2ccccc2)c2ccc(OC)cc2)c1`, the growth was -25.3% (active) in test [1]; -23.6% (active) in test [2]; -92.5% (active) in test [3]; -45.5% (active) in test [4]; -26% (active) in [5]; 4.54% (active) in test [6]. The growth in test [7] was -93.7% (active); in [8], -95.8% (active); in [9] it was -45.3% (active); in test [10], -74.7% (active); in [11], -58.2% (active); in [12], -63.1% (active). Further, the growth was 3.35% (active) in test [13]; -80.3% (active) in [14]; -36% (active) in [15]; -99.9% (active) in test [16]; -39.3% (active) in test [17]; -99.2% (active) in test [18]. In addition, the growth in test [19] was -48.5% (active).

In the case of `CCCCSc1nc(NCCc2c[nH]c3ccccc23)c(C#N)c(-c2ccc(OC)cc2)n1`, the growth is 68.4% in [1]; 22.4% in test [2]; 93.4% in test [3]; 36.9% in test [4]; -2.63% (active) in test [5]; 56% in [6]. In addition, the growth in [7] is 43.4%; in [8], 54.4%; in test [9] it was 94.8%; in [10], 70.1%; in [11], 24.9%; in test [12], 25.1%. Moreover, the growth was 65.4% in test [13]; 55.2% in test [14]; 23.2% in [15]; 46.2% in test [16]; 71.2% in [17]; 37.7% in test [18]. Besides, the growth in test [19] is 75.8%.

With `O=c1onc(-c2cc3ccccc3nc2Cl)n1-c1cccc2ccccc12`, the growth was 80.7% in test [1]; 17.6% in test [2]; 55.3% in test [3]; 29.7% in test [4]; 43.5% in [5]; 73.8% in test [6]. The growth in test [7] was 15.5%; in test [8], 52.6%; in test [9] it was 70.7%; in test [10], 38.3%; in [11], 21.6%; in [12], 39.6%. The growth in test [13] was 8% (active); in test [14] it was 54.8%; in test [15], 40.4%; in test [16], 3.23% (active); in test [17] it was 29.9%; in test [18], 42%. Also, the growth in test [19] was 55.9%.

In the case of `CCCCSc1nc(NCCc2c[nH]c3ccccc23)c(C#N)c(-c2ccc(F)cc2)n1`, the growth in test [1] is 66.4%; in test [2], 22.2%; in [3], 90.9%; in test [4], 52.2%; in test [5] it was 65.2%; in test [6] it was 54.9%. Also, the growth was 62.1% in test [7]; 65.2% in test [8]; 97.9% in test [9]; 65.9% in test [10]; 28.8% in [11]; 25.4% in test [12]. Also, the growth was 74.2% in test [13]; 45.6% in [14]; 28.5% in [15]; 37.6% in [16]; 61.4% in test [17]; 36.1% in test [18]. In addition, the growth in test [19] was 81.4%.

As for `CC(C)CSc1nc(NCCc2c[nH]c3ccccc23)c(C#N)c(-c2ccccc2)n1`, the growth was 66.8% in test [1]; 20.5% in [2]; 91.8% in test [3]; 38.3% in [4]; 32.5% in [5]; 67.4% in test [6]. The growth in test [7] was 68.7%; in test [8] it was 62.5%; in [9], 97.4%; in test [10], 74.5%; in [11], 22.6%; in test [12] it was 4.54% (active). For the same compound, the growth in test [13] was 82.8%; in test [14] it was 33.5%; in [15], 17.8%; in test [16] it was 27.3%; in [17] it was 77.3%; in [18], 33.3%. For the same compound, in test [19], the growth is 87.3%.

As for `CN(C)c1ccnc(NCCCSC(c2ccccc2)(c2ccccc2)c2ccccc2)c1`, the growth in test [1] is 46.2%; in test [2] it was -36.6% (active); in test [3], -94.6% (active); in test [4] it was 31%; in [5], 6.09% (active); in test [6], 78.8%. Further, the growth is 17% in test [7]; 41.6% in test [8]; -26.9% (active) in test [9]; -70.8% (active) in [10]; 10.7% in [11]; -51.8% (active) in [12]. The growth in test [13] was 63.1%; in test [14], 6.61% (active); in [15] it was 7.71% (active); in [16], -98.4% (active); in test [17], 28.6%; in test [18] it was 47.9%. Besides, the growth in [19] was -77.3% (active).

Values taken from PubChem BioAssay (NCI).
